# Screening data (PubChem)
# Rows were chosen to be rich in hits. Some 4.5% of all compounds tested hit in one or more screens of this group.
# CSC inhib: cancer stem cell viability inhibitors, primary screen, luminescence; cancer stem cell-like cells viability; inhibition, % at 7.5 µM; hit rate 1.1% among 300,000; AID 2717, 2010; in the data active = inhibition above about 75%; inconclusive = no clear call, values can overlap the other calls; tested in HMLE shEcad cells
# Gli-Sufu antag: Gli-Sufu pathway antagonists, primary screen, luciferase luminescence, Sufu-KO-LIGHT cells, uHTS | inhibition, % at 5 µM | hit rate 0.74% among 340,000 | Sufu-KO-LIGHT fibroblasts, Gli luciferase reporter luminescence;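 active = inhibition above about 55%, limit read from the data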
# Mdm2 MdmX PPI: inhibitors of human Mdm2-MdmX association, primary screen, cell-based, luminescence, split luciferase, SaOS-2, uHTS; Protein Mdm4 (Homo sapiens) + E3 ubiquitin-protein ligase Mdm2 (Homo sapiens), …; SaOS-2 split-luciferase Mdm2/MdmX complementation; inhibition, % at 8 µM; hit rate 3% among 330,000; AID 485346, 2010;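 active = inhibition of at least 50% at 8 µM in the primary screen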
# Target sequence (O15151 whole entry, looked up): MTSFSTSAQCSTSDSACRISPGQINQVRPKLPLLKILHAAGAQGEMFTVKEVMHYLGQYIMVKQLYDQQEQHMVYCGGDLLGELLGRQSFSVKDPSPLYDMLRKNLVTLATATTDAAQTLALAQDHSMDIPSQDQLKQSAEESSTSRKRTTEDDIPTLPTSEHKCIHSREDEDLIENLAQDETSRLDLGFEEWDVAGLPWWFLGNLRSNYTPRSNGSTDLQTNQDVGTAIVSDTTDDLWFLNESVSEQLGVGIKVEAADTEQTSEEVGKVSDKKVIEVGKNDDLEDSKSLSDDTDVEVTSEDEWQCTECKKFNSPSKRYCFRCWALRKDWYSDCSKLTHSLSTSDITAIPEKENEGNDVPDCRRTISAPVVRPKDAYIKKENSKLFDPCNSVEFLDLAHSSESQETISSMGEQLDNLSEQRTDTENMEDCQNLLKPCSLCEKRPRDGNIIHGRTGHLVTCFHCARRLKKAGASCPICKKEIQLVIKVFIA
# Target sequence (Q00987 whole entry, looked up): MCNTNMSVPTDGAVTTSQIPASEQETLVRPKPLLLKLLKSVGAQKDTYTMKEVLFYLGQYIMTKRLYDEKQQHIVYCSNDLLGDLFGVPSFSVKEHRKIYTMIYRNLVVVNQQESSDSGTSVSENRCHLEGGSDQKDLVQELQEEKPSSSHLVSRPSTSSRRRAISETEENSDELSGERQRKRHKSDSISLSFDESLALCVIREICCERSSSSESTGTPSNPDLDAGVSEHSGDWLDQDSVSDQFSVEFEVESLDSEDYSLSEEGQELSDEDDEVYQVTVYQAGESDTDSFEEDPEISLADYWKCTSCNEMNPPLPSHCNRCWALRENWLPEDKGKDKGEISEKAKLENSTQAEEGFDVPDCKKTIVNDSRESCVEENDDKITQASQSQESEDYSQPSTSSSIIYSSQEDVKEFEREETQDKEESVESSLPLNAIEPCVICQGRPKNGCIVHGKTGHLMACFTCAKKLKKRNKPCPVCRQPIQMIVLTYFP
# aSyn UTR inh: MLPCN primary screen, SNCA 5' untranslated region; alpha-synuclein 5'UTR reporter, inhibitor activity; inhibition, % (tested at 7.5 µM); AID 1813, 2009; hit rate 0.82% among 300,000; in the data active = inhibition above about 60%; inconclusive = no clear call, values can overlap the other calls;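 also: H4 neuroglioblastoma cells stably carrying SNCA 5'UTR luciferase fusion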
# 697 NFkB inh: inhibitors of PMA/ionomycin-induced NF-kB reporter, 697 cells, primary screen, B-cell NF-kB inhibitor project, cell-based, luminescence, uHTS | 697 B-cell NF-kB luciferase reporter, 16 h | inhibition, % at 4 µM | hit rate 0.33% among 330,000; in the data active = inhibition above about 35%
# Jurkat NFkB inh: inhibitors of induced NF-kB luciferase reporter, primary screen, TCR NF-kB activation inhibitor project, cell-based, luminescence, uHTS; hit rate 0.53% among 330,000; inhibition, % at 4 µM; Jurkat, PMA/ionomycin-induced NF-kB luciferase reporter; in the data active = inhibition above about 50%
# Jurkat NFkB conf: PMA/ionomycin-induced NF-kB reporter inhibitors, Jurkat retest, confirmation, T-cell NF-kB inhibitor project, cell-based, luminescence, single concentration. shares compounds with Jurkat NFkB inh. Jurkat NF-kB luciferase, 16 h. inhibition, % at 4 µM. hit rate 27% among 2,700. AID 435020, 2010;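 active = inhibition reaching about 45% at 4 µM in either replicate, limit read from the data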
# Numbers stand for hits; – = inactive; ? = inconclusive; · = no result shown.
SMILES,CSC inhib,Gli-Sufu antag,Mdm2 MdmX PPI,aSyn UTR inh,697 NFkB inh,Jurkat NFkB inh,Jurkat NFkB conf
COc1ccccc1NC(CC(=O)c1ccccc1)C(=O)OCC(=O)c1ccc(F)cc1 (stereo not drawn),–,–,–,–,–,–,–
CC1Cc2ccccc2N1C(=O)/C=C/c1cccc(F)c1 (stereo not drawn),·,–,–,–,–,–,–
O=C(c1ccc2ncsc2c1)N1CCN(c2cccc(C(F)(F)F)c2)CC1,·,–,–,·,–,55,–
O=C(c1ccc(Br)cc1)c1cc([N+](=O)[O-])ccc1N1CCOCC1,–,–,–,–,–,72,51
CC(C)c1ccc2nc(NC(=O)C3CC3)sc2c1,–,–,–,–,–,–,–
O=C(Nc1ccc2c(c1)CCC2)c1cccs1,–,–,–,–,–,–,–
O=C(Nc1cc(Cl)ccc1-n1cncn1)C1CC1,–,–,–,–,–,–,·
O=C(COc1ccc2ccccc2c1Br)N1CCCCC1,–,–,–,–,–,–,·
CCCCNc1c(-c2ccc(-c3ccc(C(C)=O)cc3)c(OC)c2)nc2cnccn12,–,–,–,–,–,–,·
COc1ccc(C(=O)CCS(=O)(=O)c2ccc(C)cc2)cc1OC,–,–,–,–,–,–,·
O=C(O)/C=C/S(=O)(=O)c1ccc2ccccc2c1,–,–,–,–,–,–,·
O=C(c1ccc(-c2ccccc2)cc1)c1ccc([N+](=O)[O-])cc1,–,·,–,–,–,–,·
COc1ccc(S(=O)(=O)N2CCN(CC(=O)Nc3cc(C(F)(F)F)ccc3Cl)CC2)cc1,–,–,–,–,–,–,·
COc1cc(/C=C(\C#N)C(=O)Nc2cccc(C(=O)O)c2)ccc1OCc1ccc(Cl)cc1,–,–,–,–,–,–,–
CCCCCCCCc1nnc(NC(=O)c2ccco2)s1,–,–,–,–,–,–,·
CCc1ccccc1Nc1ncnc2ccccc12,–,·,–,–,–,–,·
COc1ccc2nc(NC(=O)C(NS(=O)(=O)c3cccs3)C(C)C)sc2c1 (stereo not drawn),–,–,–,–,–,–,·
CCOCCCNS(=O)(=O)c1ccc(-n2cnnn2)c(OC)c1,–,·,–,–,–,–,·
COc1ccc(C(O)(C(C)C)C(CN2CCOCC2)c2ccccc2)cc1 (stereo not drawn),–,–,–,–,–,–,·
O=C(Nc1cccc(-n2cccn2)c1)C1CCCN(Cc2cc3ccccc3[nH]2)C1 (stereo not drawn),·,–,–,–,–,–,·
Cn1c(SCC(=O)NCCc2ccccc2)nc2c([nH]c3ccccc32)c1=O,–,–,–,–,–,–,·
CC(C)(CNC(=O)c1cc(Cl)c(O)c(Cl)c1)N1CCCCC1,·,–,–,–,–,–,·
O=C(NC1CC1)c1ccc2c(Cl)c3c(nc2c1)CCCC3,–,–,–,–,–,–,·
O=C(Nc1ncc(S(=O)(=O)c2ccc([N+](=O)[O-])cc2)s1)c1cccnc1,–,–,–,–,–,–,·
Cc1ccc(NC(=O)CCc2ccc(C)o2)cc1,–,–,–,–,–,–,·
SMILES,CSC inhib,Gli-Sufu antag,Mdm2 MdmX PPI,aSyn UTR inh,697 NFkB inh,Jurkat NFkB inh,Jurkat NFkB conf
CSCCC(NC(C)=O)C(=O)Oc1ccc2c3c(c(=O)oc2c1)CCCC3 (stereo not drawn),·,–,·,·,·,·,·
CC(Nc1ccc2ccccc2c1)C(=O)N/N=C/c1ccncc1 (stereo not drawn),·,–,–,·,–,–,·
O=C(c1cc(-c2ccc(Cl)cc2Cl)on1)N1CCCCCC1,–,·,–,–,–,–,–
CCOC(=O)c1cc(CC)sc1NC(=O)c1cc([N+](=O)[O-])ccc1N1CCOCC1,–,–,–,–,–,59,–
O=C(NC(=S)Nc1cc([N+](=O)[O-])ccc1O)C1CC1,–,–,–,–,–,–,·
COc1ccc(C(=O)Nc2nc3cc4c(cc3s2)OCO4)c(OC)c1,–,–,–,–,–,–,–
CCOC(=O)c1sc(NC(=O)c2ccc(Br)o2)cc1C,–,–,–,–,–,–,–
CCSC1OC(C(COC(C)=O)OC(C)=O)C(OC(C)=O)C1NC(C)=S (stereo not drawn),·,–,·,·,·,·,·
Cc1cccc(CCN2C(Nc3ccccc3)=NC[C@@H]2CC(C)C)c1,–,–,–,·,–,–,·
Cc1nnc(NC(=O)c2ccc(N3CCCC3=O)cc2)s1,·,–,–,·,–,–,·
O=C(Nc1ccc(S(=O)(=O)Nc2ccccc2)cc1)c1ccc(CN2CCOCC2)cc1,–,–,–,–,–,64,65
COc1ccc(S(=O)(=O)Cc2ccc(C(=O)N3CCN(c4cccc(C)c4)C(C)C3)o2)cc1 (stereo not drawn),–,–,–,–,–,61,–
O=S(=O)(NCCCCNS(=O)(=O)c1c(F)cccc1F)c1ccc2c(c1)OCCO2,–,–,–,·,–,–,·
Cc1ccc(S(=O)(=O)NCC2CCCO2)cc1 (stereo not drawn),–,·,–,–,–,–,·
Fc1ccccc1N=C1NN=C(c2ccccc2)CS1,–,–,–,–,–,–,–
Cc1ccc(-n2c(SCc3ccc(C(=O)O)cc3)nnc2-c2ccncc2)cc1,–,–,–,–,–,–,·
CC(=O)NC(C)c1cc(F)c2cccnc2c1O (stereo not drawn),–,–,–,·,–,–,·
O=C1NC(=O)C2(COC(c3cccc([N+](=O)[O-])c3)OC2)S1 (stereo not drawn),–,–,–,–,–,–,·
C=CC(=O)Nc1cccc(N(C)c2ccnc(Nc3ccc(N4CCN(C)CC4)cc3)n2)c1,·,–,·,·,·,·,·
O=C(CCCc1ccccc1)NCCc1ccccc1,–,–,–,–,–,–,·
O=C(N/N=C/c1ccccc1O)c1ccc2c(c1)OCO2,–,–,–,–,–,–,·
c1ccc2nc(-c3ccc4c(c3)OCO4)ccc2c1,–,–,–,–,–,–,–
CCCCn1c2c(c(=N)c3c1CCC3)CCC2,–,–,–,·,–,58,48
Cc1ccc(NC(=O)COC(=O)/C=C/c2cccs2)c(C)c1,–,–,–,–,–,–,·
O=C(N/N=C\c1cc2c(cc1Cl)OCO2)c1cccnc1,–,–,–,–,–,–,·
C/C(=N/NC(=O)c1ccncc1)c1ccccc1,–,–,–,–,–,–,·
CCc1cccc2c(C(=O)CN3C(=O)NC4(CCCCC4)C3=O)c[nH]c12,–,–,–,·,–,–,·
CCn1cc([N+](=O)[O-])c(C(=O)Nc2nc(-c3ccc(C)c(C)c3)c(C)s2)n1,–,–,–,–,–,–,·
Nc1ccc(C#Cc2c(-c3ccsc3)oc3ccc(N4CCOCC4)cc23)cc1,–,–,–,–,–,–,·
C/C(Cc1nnn(-c2cc(C)on2)n1)=N\O,–,–,–,–,–,–,·
